{
  "source": "PubChem BioAssay AID588819",
  "about": "(The Scripps Research Institute Molecular Screening Center, 2011)",
  "note": "Screen size: about 360,000 compounds; about 320 (0.089%) were called active. No stated cut-off is given here; in the data, active means activation above about 19% (passing the limit was not always enough); inactive means the rest. Shown is part of a subset that was picked to be rich in actives.",
  "data": [
    {"target": "Muscarinic acetylcholine receptor M1 (Homo sapiens) (UniProt P11229)", "sequence (P11229 whole entry, looked up)": "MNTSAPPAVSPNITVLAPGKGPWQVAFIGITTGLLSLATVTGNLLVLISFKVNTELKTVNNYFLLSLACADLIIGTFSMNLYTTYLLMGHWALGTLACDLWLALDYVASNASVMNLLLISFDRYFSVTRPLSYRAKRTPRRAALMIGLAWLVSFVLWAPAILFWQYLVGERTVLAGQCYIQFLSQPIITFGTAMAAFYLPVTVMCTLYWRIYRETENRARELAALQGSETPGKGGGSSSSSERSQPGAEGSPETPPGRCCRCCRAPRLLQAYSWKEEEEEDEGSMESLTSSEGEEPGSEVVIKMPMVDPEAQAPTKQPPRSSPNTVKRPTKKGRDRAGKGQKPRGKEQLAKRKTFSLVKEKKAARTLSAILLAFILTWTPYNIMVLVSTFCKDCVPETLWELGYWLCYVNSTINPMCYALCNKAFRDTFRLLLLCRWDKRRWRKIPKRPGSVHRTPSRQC", "experiment": "human M1 muscarinic receptor positive allosteric modulators, primary screen, CHO-K1 cells, Fluo-8 calcium fluorescence, 1536-well (AID 588819)", "conditions": "CHO-K1 hM1, Fluo-8 calcium fluorescence, ACh EC20; at 3 µM; hits give high values; 0% = ACh EC20, 100% = maximal ACh", "values": [
      {"smiles": "O=c1[nH]c(CN2CCN(S(=O)(=O)c3ccc4c(c3)OCCO4)CC2)nc2sc3c(c12)CCCC3", "activation": "12.9% (inactive)"},
      {"smiles": "O=C(Cc1ccccc1)NCC1OCCc2ccccc21", "note": "(stereo not given)", "activation": "-5.39% (inactive)"},
      {"smiles": "CCOCc1nnc(NC(=O)CSc2ccc(C)cc2)s1", "activation": "3.8% (inactive)"},
      {"smiles": "Nc1nnnn1/N=C/c1cc([N+](=O)[O-])ccc1O", "activation": "26.2% (active)"},
      {"smiles": "Cc1ccnc2nc(C(=O)Nc3nnc(-c4ccccc4)o3)nn12", "activation": "3.22% (inactive)"},
      {"smiles": "CC(=O)N/C(=C/c1ccc(OC(F)F)cc1)C(=O)O", "activation": "6.97% (inactive)"},
      {"smiles": "CC(=O)C1=C(C)NC(=O)NC1c1cc(Br)ccc1OCC#N", "note": "(stereo not given)", "activation": "13.1% (inactive)"},
      {"smiles": "O=C(C(NS(=O)(=O)c1cccc2nsnc12)c1ccccc1)N1CCN(c2ccccn2)CC1", "note": "(stereo not given)", "activation": "-10.2% (inactive)"},
      {"smiles": "O=C(c1ccc(F)cc1)N1CCCC(c2nc(-c3cccs3)no2)C1", "note": "(stereo not given)", "activation": "6.3% (inactive)"},
      {"smiles": "O=c1c2c(ncn1Cc1ccccc1)nc1n2CCC1", "activation": "7.79% (inactive)"},
      {"smiles": "CSc1ccccc1C(=O)Nc1cccc(C(C)=O)c1", "activation": "-2.71% (inactive)"},
      {"smiles": "CN=C1SC(C(=O)O)CC(=O)N1C", "note": "(stereo not given)", "activation": "7.37% (inactive)"},
      {"smiles": "CCCCNC(=O)OC(C)CNC(=O)OC", "note": "(stereo not given)", "activation": "4.6% (inactive)"},
      {"smiles": "O=C(Cn1nc(Cc2cccnc2)c2ccccc2c1=O)NCC1COc2ccccc2O1", "note": "(stereo not given)", "activation": "9.27% (inactive)"},
      {"smiles": "COc1cccc(-c2noc(C3CCCN(C(=O)c4ccc(F)cc4)C3)n2)c1", "note": "(stereo not given)", "activation": "22.6% (inactive)"},
      {"smiles": "CC(C)(C)NC(=O)CN(C(=O)c1ccc(Cl)nc1)c1cccc2ccccc12", "activation": "2.85% (inactive)"},
      {"smiles": "CN1/C(=C\\C=C2\\N=C(c3ccc(F)cc3)OC2=O)C(C)(C)c2ccccc21", "activation": "-5.26% (inactive)"},
      {"smiles": "C/C(=N/NC(=O)c1ccncc1)c1ccc2c(c1)OCO2", "activation": "6.79% (inactive)"},
      {"smiles": "CSCCC(NC(=O)c1ccco1)C(=O)OCC(=O)Nc1ncc(Cl)c(C)c1Cl", "note": "(stereo not given)", "activation": "20.9% (active)"},
      {"smiles": "COc1ccc(NS(=O)(=O)c2ccc(NC(=O)c3ccc(N(C)S(C)(=O)=O)cc3)cc2)cc1", "activation": "8.88% (inactive)"},
      {"smiles": "O=C(CSc1ccccc1)Nc1nnc(/C=C/c2ccccc2)s1", "activation": "32.8% (active)"},
      {"smiles": "CCN(CC)CCn1c(=S)[nH]c2ncccc2c1=O", "activation": "1.96% (inactive)"},
      {"smiles": "COc1ccccc1NC(=O)C1CCCN1S(=O)(=O)c1ccc(Cl)cc1", "note": "(stereo not given)", "activation": "28.2% (active)"},
      {"smiles": "COc1ccc(N2CCC(CNC(=S)Nc3c(C)cccc3C)C2)cc1", "note": "(stereo not given)", "activation": "-4.84% (inactive)"},
      {"smiles": "CCN(C(=O)COC(=O)/C=C/c1nc2ccccc2s1)C1CCS(=O)(=O)C1", "note": "(stereo not given)", "activation": "-0.52% (inactive)"},
      {"smiles": "CCOC(=O)C1(Cc2cccc(OC)c2)CCCN(S(=O)(=O)c2cccnc2)C1", "note": "(stereo not given)", "activation": "6.27% (inactive)"},
      {"smiles": "O=C(Cn1cnc2ccccc2c1=O)NCC1COc2ccccc2O1", "note": "(stereo not given)", "activation": "3.11% (inactive)"},
      {"smiles": "COc1cc(NC(=S)N2CCCC(C)C2)c(OC)cc1Cl", "note": "(stereo not given)", "activation": "4.79% (inactive)"},
      {"smiles": "O=C(CN1C(=O)C2C3C=CC(C3)C2C1=O)NCC1COc2ccccc2O1", "note": "(stereo not given)", "activation": "19.5% (active)"},
      {"smiles": "O=C(CCNc1n[nH]c(=O)[nH]c1=O)N/N=C\\c1ccc(Br)cc1", "activation": "17.3% (inactive)"},
      {"smiles": "Cc1cc(C)cc(N(CC(=O)NC2CCCC2)C(=O)CCC(=O)Nc2nccs2)c1", "activation": "1.06% (inactive)"},
      {"smiles": "COc1ccc(-n2nc3c(c2NC(=O)c2ccc(N4C(=O)CCC4=O)cc2)CSC3)cc1", "activation": "1.99% (inactive)"},
      {"smiles": "CN(c1ccccc1)S(=O)(=O)c1cccc(C(=O)NNC(=O)c2ccncc2)c1", "activation": "1.76% (inactive)"},
      {"smiles": "COc1ccc(CNC(=O)C2CCN(S(=O)(=O)N3CCOCC3)CC2)cc1", "activation": "5.85% (inactive)"},
      {"smiles": "CCN(CC(=O)Nc1ccc(OC)cc1)C(=O)c1ccc(Cl)c(S(=O)(=O)N2CCCC2)c1", "activation": "9.99% (inactive)"},
      {"smiles": "O=C(NCc1csc(-c2cccs2)n1)C1CC1", "activation": "9.22% (inactive)"},
      {"smiles": "O=C(O)c1cccc(S(=O)(=O)Nc2ccc(O)cc2Sc2nc3ccccc3s2)c1", "activation": "31.9% (active)"},
      {"smiles": "Cc1cc(=O)oc(C)c1C(=O)Nc1cnc2ccccc2c1", "activation": "1% (inactive)"},
      {"smiles": "Cn1c(SCC(=O)N2CCCCC2)nc2c(c1=O)SCC2", "activation": "-5.48% (inactive)"},
      {"smiles": "COC(=O)c1ccc2ccccc2c1OC1OC(CO)C(O)C(O)C1NC(C)=O", "note": "(stereo not given)", "activation": "9.3% (inactive)"},
      {"smiles": "Cc1cccc(Nc2ccccc2C(=O)NCc2ccco2)c1C", "activation": "-3.33% (inactive)"},
      {"smiles": "Oc1cccc(CCc2ccccn2)c1", "activation": "4.71% (inactive)"},
      {"smiles": "Cc1ccc(S(=O)(=O)N(CCc2ccccc2)c2ccc3c(c2)C2CC3CCN2C(=O)OCc2ccccc2)cc1", "note": "(stereo not given)", "activation": "10.4% (inactive)"},
      {"smiles": "CCC1(CC)C(=O)C2=C3C1[C@H](C(=O)OC)C=C(C(=O)OC)C[C@H]3[C@H]1C(=O)N(Cc3ccccc3)C(=O)[C@H]1[C@H]2C", "note": "(stereo not given in full)", "activation": "-6.86% (inactive)"},
      {"smiles": "CCOc1ccc(-c2cc(C(=O)N/N=C/c3ccc(O)cc3)c3ccccc3n2)cc1", "activation": "9.09% (inactive)"},
      {"smiles": "COC(=O)c1ccc2nc(-c3ccc(Cl)cc3)c(Cc3cccc(F)c3)n2c1", "activation": "-0.44% (inactive)"},
      {"smiles": "COc1ccc([N+](=O)[O-])cc1N(CC(O)Cn1nnc2ccccc21)S(=O)(=O)c1ccc(C)cc1", "note": "(stereo not given)", "activation": "21.8% (inactive)"},
      {"smiles": "O=C(c1ccco1)N1CCN(C(=O)C2CC(c3ccc(Cl)c(Cl)c3)=NO2)CC1", "note": "(stereo not given)", "activation": "1.62% (inactive)"},
      {"smiles": "CN(CC(=O)Nc1cccc(F)c1)C(=O)CC1CCCC1", "activation": "29.7% (active)"},
      {"smiles": "O=C(CCC(=O)N1CCN(S(=O)(=O)c2ccc(Cl)cc2)CC1)NCc1cccc(C(F)(F)F)c1", "activation": "-4.55% (inactive)"},
      {"smiles": "CCOC(=O)C1CCN(C(=O)c2oc3ccc(S(=O)(=O)N4CCCCCC4)cc3c2C)CC1", "activation": "1.16% (inactive)"},
      {"smiles": "CCC(C)[C@H](NC(=O)N1CCn2c1nc1ccccc12)C(=O)NCc1ccc(OC)cc1", "note": "(stereo not given in full)", "activation": "0.16% (inactive)"},
      {"smiles": "CCOc1ccc(-n2c(N)c(C(=O)NCC3CCCO3)sc2=S)cc1", "note": "(stereo not given)", "activation": "1.21% (inactive)"},
      {"smiles": "CC1CN/C(=C\\C(=O)c2ccc(Br)cc2)C(=O)N1", "note": "(stereo not given)", "activation": "5.69% (inactive)"},
      {"smiles": "C=Cn1c(C(=O)O)ccc1-c1ccc(OC)cc1", "activation": "-16.6% (inactive)"},
      {"smiles": "COc1cc(C(=O)N(C)Cc2cccc(OC)c2OC)ccc1OCC(=O)Nc1cccc(C(F)(F)F)c1", "activation": "-5.88% (inactive)"},
      {"smiles": "COCCNC(=S)N(CCc1c(C)[nH]c2ccc(C)cc12)Cc1cccnc1", "activation": "9.1% (inactive)"},
      {"smiles": "O=C(c1cncc(Br)c1)N1CCN(c2ccc([N+](=O)[O-])cc2)CC1", "activation": "-20% (inactive)"},
      {"smiles": "O=C(CCc1ccccc1)Nc1ccnn1C1CCN(Cc2ccc(OCCO)cc2)CC1", "activation": "-2.48% (inactive)"},
      {"smiles": "CC(C)c1nc2ccc(C(=O)O)cc2[nH]1", "activation": "31.2% (active)"}
    ]}
  ]
}
